ROMK primary: ROMK potassium channel modulators, primary screen, cell-based, thallium flux, MLSMR library; ATP-sensitive inward rectifier potassium channel 1 (Homo sapiens), P48048; Tet-inducible ROMK, thallium flux fluorescence; actives lie on both sides; B-score at 10 µM; 130,000 tested, 2% active; AID 1918, 2009;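 active means signal ratio slope over the read window, or its plate-corrected B-score, at least 3 SD from the plate mean, either direction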;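 further: B-score of the F/F0 ratio slope over 7 to 12 s after thallium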
Insulin prom inh: inhibitors of insulin promoter-driven GFP, primary screen, imaging, TRM-6 cells (human fetal islet line), eGFP reporter, cell count. reporter expression induced with tamoxifen. inhibition, % at 2 µM. 130,000 tested, 0.9% active;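 active means inhibition above the mean plus 3 SD, with well images judged a real hit on visual review, cut at about 60% in these data, passing the limit was not always enough; inconclusive means inhibition over the cutoff but images rejected on review; inactive means inhibition not above the cutoff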
Ins promoter up: insulin promoter activators in MIN6 cells, imaging, high-content screening, mouse beta cells. 190,000 tested, 0.3% active. AID 1625, 2009. MIN6 insulin promoter-GFP reporter; hits give high values. z-score at 5 µM;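 active means z-score above 3 at 5 µM with at least 500 cells counted in the well; inconclusive means wells under 500 cells, flagged as cytotoxic or low count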
Lmaj promast: Leishmania major promastigote growth inhibition, primary screen | 200,000 tested, 9% active | Leishmania major promastigotes, resazurin fluorescence viability | inhibition, % at 10 µM; in the data active means inhibition above about 50%;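 further: promastigotes grown with compound for 44 hours at 28 °C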
Cl transport mod: KCC2 cotransporter modulators, thallium flux, primary screen, cell-based, HEK293 KCC2, FluoZin-2 fluorescence, MLSMR. KCC2 cells, thallium flux FluoZin-2 fluorescence. B-score of Tl+ flux slope (higher = more flux/activation; lower = inhibition) at 10 µM. AID 1456, 2008. 190,000 tested, 2.2% active;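 active means thallium flux slope and its plate-corrected score both differing from the plate sample mean at a set confidence after two filtering rounds, in either direction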;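 further: slope of fluorescence scaled to starting intensity during 10 to 20 s after thallium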
Target sequence (Q9H2X9 whole entry, looked up): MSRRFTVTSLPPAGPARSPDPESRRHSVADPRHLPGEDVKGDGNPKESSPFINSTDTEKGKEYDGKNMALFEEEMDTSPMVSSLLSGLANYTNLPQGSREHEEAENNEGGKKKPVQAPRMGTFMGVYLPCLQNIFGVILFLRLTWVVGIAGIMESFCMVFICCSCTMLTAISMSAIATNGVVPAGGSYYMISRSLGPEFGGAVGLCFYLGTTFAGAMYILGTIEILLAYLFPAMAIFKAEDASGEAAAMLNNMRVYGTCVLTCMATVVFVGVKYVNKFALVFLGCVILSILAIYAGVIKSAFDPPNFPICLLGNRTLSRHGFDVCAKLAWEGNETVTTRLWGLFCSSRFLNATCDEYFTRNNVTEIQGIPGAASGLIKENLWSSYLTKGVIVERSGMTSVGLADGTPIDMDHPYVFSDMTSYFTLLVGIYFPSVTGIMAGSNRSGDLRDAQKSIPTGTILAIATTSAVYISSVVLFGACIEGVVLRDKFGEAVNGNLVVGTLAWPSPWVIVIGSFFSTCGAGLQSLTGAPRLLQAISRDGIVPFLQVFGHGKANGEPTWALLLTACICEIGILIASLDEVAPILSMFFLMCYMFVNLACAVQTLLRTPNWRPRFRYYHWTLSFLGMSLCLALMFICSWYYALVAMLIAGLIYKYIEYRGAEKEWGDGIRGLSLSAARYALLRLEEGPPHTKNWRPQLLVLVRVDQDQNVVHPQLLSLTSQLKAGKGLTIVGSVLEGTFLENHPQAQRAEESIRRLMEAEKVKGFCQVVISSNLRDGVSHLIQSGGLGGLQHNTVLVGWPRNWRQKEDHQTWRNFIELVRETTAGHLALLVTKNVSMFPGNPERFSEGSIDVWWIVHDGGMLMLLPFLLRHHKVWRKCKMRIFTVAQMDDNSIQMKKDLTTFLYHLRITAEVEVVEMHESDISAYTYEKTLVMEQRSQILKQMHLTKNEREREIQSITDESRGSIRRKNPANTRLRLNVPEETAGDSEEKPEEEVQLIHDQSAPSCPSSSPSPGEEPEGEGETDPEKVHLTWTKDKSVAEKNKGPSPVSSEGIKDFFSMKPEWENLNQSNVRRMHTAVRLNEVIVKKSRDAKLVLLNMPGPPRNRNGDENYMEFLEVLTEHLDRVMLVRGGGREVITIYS
WT yeast gro inh: growth inhibition of WT strain, primary screen, mitochondrial fusion inhibitor project, WT and mutant strains, chemical genetic; mitochondrial fusion phenotypic screen; inhibition, % at 10 µM; 190,000 tested, 2.1% active; in the data active means inhibition above about 58%; tested in S. cerevisiae
KCC2 secondary: KCC2 modulators in sodium-free buffer, confirmation, cell-based, HEK293 KCC2, thallium flux, secondary assay; normalised thallium flux (F/F0 slope) at 10 µM; shares compounds with Cl transport mod; FluoZin2 fluorescence; hits give high values; 3,700 tested, 15% active;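 active means thallium flux slope above the same plate's solvent-only control mean plus 3 SD; inconclusive means the two replicate wells disagree; inactive means no significant difference from solvent-only control wells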
KCC2 bumet counter: thallium flux persisting under bumetanide in KCC2 cells, confirmation, counter-screen for KCC2 modulator project, cell-based, HEK293 KCC2, FluoZin2, secondary assay 3; HEK293-KCC2 + bumetanide/ouabain; hits give high values; 3,700 tested, 49% active; shares compounds with Cl transport mod; normalized thallium flux at 10 µM;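 active means thallium entry rate above the same plate's blocked-transporter control wells by more than 3 SD; inconclusive means the two repeat wells disagree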;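 further: raw slope of fluorescence over initial fluorescence between 10 and 20 s after thallium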
KCC2 secondary2: KCC2 modulators without ouabain present, confirmation, cell-based, HEK293 KCC2, thallium flux, FluoZin2, secondary assay 2; normalized thallium flux at 10 µM; thallium flux FluoZin2 fluorescence; actives lie on both sides; F/F0 rise rate, 10–20 s post-thallium; shares compounds with Cl transport mod; 3,700 tested, 23% active;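 active means thallium flux slope more than 3 SD above or below the plate's solvent-only control mean, mostly below; inconclusive means the two repeat wells disagreed; inactive means no significant shift from solvent-only controls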
HEK counter1: thallium flux modulation in parental HEK cells, confirmation, counter-screen for KCC2 modulator project, cell-based, counterscreen 1; thallium flux rate (normalised fluorescence) at 10 µM; AID 1716, 2009; shares compounds with Cl transport mod; HEK293 parental cells, thallium flux FluoZin2, ouabain; baseline-ratio fluorescence slope, 10–20 s after thallium; 3,700 tested, 46% active;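 active means thallium flux rate significantly above the same plate's solvent-only control wells, beyond their mean plus 3 SD; inconclusive means the two replicate wells gave conflicting results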
KCC2 ouabain: KCC2 inhibitors and activators, ouabain retest, confirmation, HEK-KCC2 cells; shares compounds with Cl transport mod; HEK293-KCC2, thallium flux FluoZin2 fluorescence; bidirectional: low = inhibitor, high = activator; raw Tl+ flux slope (below DMSO = inhibition, above = activation) at 10 µM; 3,700 tested, 48% active; AID 1717, 2009;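 active means thallium flux slope beyond 3 SD from same-plate DMSO control mean in most replicates, usually higher, sometimes lower; inconclusive means repeat tests gave conflicting results; inactive means no significant difference from controls in most replicates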;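 further: slope of initial-normalized fluorescence between seconds 10 and 20 after thallium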
HEK293 Tl flux2: native HEK Tl+ uptake effects, second counter-screen – HEK cells, counterscreen 2, counter-screen for KCC2 modulator project, confirmation | shares compounds with Cl transport mod | HEK293 parental, thallium flux FluoZin-2 fluorescence slope | thallium flux slope at 10 µM | 3,700 tested, 33% active | AID 1718, 2009;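 active means thallium flux slope above the same plate's solvent-control mean plus 3 SD in both duplicate wells; inconclusive means duplicate wells that disagreed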;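 further: run without ouabain in cells lacking the KCC2 cotransporter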
Hits are given with their value; 0 = inactive; ? = inconclusive; - = not tested or not shown. Hits are enriched below; roughly 12% of the tested compounds scored in any of these assays.

SMILES | ROMK primary | Insulin prom inh | Ins promoter up | Lmaj promast | Cl transport mod | WT yeast gro inh | KCC2 secondary | KCC2 bumet counter | KCC2 secondary2 | HEK counter1 | KCC2 ouabain | HEK293 Tl flux2
Cc1c(NC(=O)CC(=O)Nc2c(C)n(C)n(-c3ccccc3)c2=O)c(=O)n(-c2ccccc2)n1C | - | 0 | 0 | 0 | 0 | 0 | - | - | - | - | - | -
Oc1c(Br)cc(C=Nc2ccc3nc(-c4ccccc4)[nH]c3c2)c(O)c1Br | 0 | - | 0 | 0 | -3.5 | 0 | 0 | 0 | 0 | 0 | 0.013 | 0
Cc1ccc(-c2n[nH]c(=S)n2/N=C/c2ccc(C)o2)cc1 | - | - | 0 | 0 | 3.7 | 0 | ? | 0.018 | 0 | 0.014 | 0.026 | 0
O=C(COC(=O)/C=C/c1ccc(S(=O)(=O)N2CCOCC2)cc1)NCc1ccc2c(c1)OCO2 | 0 | - | 0 | 0 | 0 | 0 | - | - | - | - | - | -
Brc1ccc(-n2cccc2/C=N/n2cnnc2)cc1 | 0 | - | - | 0 | 0 | 0 | - | - | - | - | - | -
CCCCOc1cccc(C(=O)Nc2ccc(N3CCN(CC)CC3)cc2)c1 | - | - | 0 | 0 | 0 | 0 | - | - | - | - | - | -
O=C(NC(=S)NCC1CCCO1)c1ccc(Br)o1 (stereo not given) | 0 | 0 | 0 | 0 | 51 | 0 | 0 | 0.049 | 0.045 | 0.037 | 0.043 | 0.032
COc1ccc(C2CC(=O)c3cnc(NC(=O)c4cc(OC)cc(OC)c4)nc3C2)cc1 (stereo not given) | 0 | - | 0 | 0 | 0 | 0 | - | - | - | - | - | -
O=C(C1CCC(CNc2nc(=S)[nH]c3ccccc23)CC1)N1CCN(c2ccc(F)cc2)CC1 (stereo not given) | 0 | 0 | 0 | 0 | -7.5 | 0 | 0 | 0 | 0.022 | 0.006 | 0.01 | 0
Cc1ccc(-n2nc(C)c(C(=O)O)n2)c(C)c1 | - | - | 0 | 0 | 0 | 0 | - | - | - | - | - | -
CCOC(=O)c1oc2ccccc2c1NC(=O)c1ccc2c(c1)OCO2 | - | 0 | 0 | 0 | 0 | 0 | - | - | - | - | - | -
Fc1cc(F)c2nc(Nc3nc4cc5c(cc4s3)OCO5)sc2c1 | 0 | 0 | 0 | 0 | 8.5 | 0 | 0 | 0.017 | 0 | 0.013 | 0.026 | 0.016
COc1cc2c(cc1OC)C(C)N(S(=O)(=O)c1cn(C)c(C)n1)CC2 (stereo not given) | - | - | 0 | - | 0 | - | - | - | - | - | - | -
CCC(Cc1ccccc1)NC(=O)CN(C)S(=O)(=O)c1ccc2c(c1)c(=O)n(C)c(=O)n2C (stereo not given) | - | - | 0 | 0 | - | 0 | 0 | 0 | 0.024 | 0 | ? | 0
CC(=O)c1ccc(NC(=S)NC(=O)c2c(Cl)c(C)nn2C)cc1 | 0 | - | 0 | 0 | 15 | 0 | 0.015 | 0.066 | 0 | 0.031 | 0.037 | 0.015
CC1(C)CC(n2c(=S)[nH]c3ccccc3c2=O)CCO1 (stereo not given) | - | - | - | 0 | 14 | 0 | 0 | 0.035 | 0 | 0.022 | 0.031 | ?
N#C/C(=C\c1cccs1)C(=O)Nc1nccs1 | 0 | - | - | 0 | 10 | 0 | 0.012 | 0.019 | 0 | 0.013 | ? | 0.012
CC1CCc2cc(F)cc3c(O)c(C(=O)NCc4ccco4)c(=O)n1c23 (stereo not given) | 0 | - | - | 0 | 0 | 0 | - | - | - | - | - | -
COCC(C)n1c(C)cc(C(=O)CSc2nnc(Nc3ccccc3F)s2)c1C (stereo not given) | - | 0 | 0 | 0 | 0 | 0 | - | - | - | - | - | -
CNC(=S)N/N=C(\C)c1ccc(C(C)(C)C)cc1 | - | - | 0 | 0 | 5.7 | 75 | 0 | 0.018 | 0 | 0.022 | ? | 0.013
O=C1CCC(c2ccccc2)(c2ccccc2)CC1 | - | - | 0 | - | 0 | - | - | - | - | - | - | -
CNc1nccc(-c2ccc(F)cc2)c1C#N | 0 | 0 | 0 | 0 | 0 | 0 | - | - | - | - | - | -
O=C(Nc1nnc(-c2ccco2)o1)c1cccc(Cl)c1 | 0 | 0 | 0 | 0 | 24 | 0 | 0.019 | 0.063 | 0 | 0.034 | 0.049 | 0.015
O=S(=O)(c1ccccc1)N1CCN=C1SCc1ccccc1 | 0 | 0 | 0 | 0 | -3.6 | 0 | 0 | ? | 0 | 0 | 0.015 | 0
O=C(NCc1ccccc1)C(=O)NCC(c1ccco1)N1CCN(c2ccccc2F)CC1 (stereo not given) | 0 | - | 0 | 0 | 0 | 0 | - | - | - | - | - | -
SMILES | ROMK primary | Insulin prom inh | Ins promoter up | Lmaj promast | Cl transport mod | WT yeast gro inh | KCC2 secondary | KCC2 bumet counter | KCC2 secondary2 | HEK counter1 | KCC2 ouabain | HEK293 Tl flux2
CN1CCC(N(C)C(=S)NC(=O)c2cc(-c3cccc(Br)c3)nc3ccccc23)CC1 | - | 0 | 0 | 0 | 16 | 0 | 0 | 0.015 | 0 | 0.012 | ? | 0.014
Cc1ccc(-c2csc3ncnc(NCCN4CCOCC4)c23)cc1 | - | 0 | 0 | 0 | 0 | 0 | - | - | - | - | - | -
Cc1[nH]n(-c2ccccc2)c(=O)c1/C=N/N(C)c1ccccc1 | - | 0 | 0 | 0 | 22 | 0 | 0 | 0.0501 | 0.0452 | 0.0324 | 0.0444 | 0.0354
CCOC(=O)c1c(NS(C)(=O)=O)sc2c1CCC(C)C2 (stereo not given) | 0 | 0 | 0 | 0 | 22.6 | 0 | 0.0197 | 0.0586 | 0 | 0.0275 | 0.0524 | 0.0136
Cc1cc(C)c(NC(=S)NC(=O)c2c(Cl)c(C)nn2C)c([N+](=O)[O-])c1 | 0 | - | ? | 0 | 42 | 0 | 0.019 | 0.16 | ? | 0.047 | 0.061 | 0.016
CC(=O)Nc1ccc(NC(=O)CCCN2C(=O)c3ccccc3C2=O)cc1 | 0 | 0 | 0 | 0 | 0 | 0 | - | - | - | - | - | -
Cc1cc2c(c(=O)n1C)C(Cc1ccccc1)C(C#N)=C(N)O2 (stereo not given) | 0 | 0 | 0 | 0 | 0 | 0 | - | - | - | - | - | -
CCOc1cc(/C=N/NC(=O)CN(CCc2ccccc2)S(=O)(=O)c2ccc(NC(C)=O)cc2)ccc1O | - | 0 | 0 | 0 | -6.4 | 0 | 0 | 0 | 0 | 0 | ? | 0
N#Cc1ccccc1/C=N/Nc1nc(-c2ccccc2)c2cc(Cl)ccc2n1 | - | - | 0 | 0 | 0 | 0 | - | - | - | - | - | -
COC(=O)Cc1ccc(NC(=S)NCc2ccccc2OC)cc1 | 0 | 0 | 0 | 0 | 0 | 0 | - | - | - | - | - | -
CC(=O)c1cccc(NC=C2C(=O)OC3(CCCCC3)OC2=O)c1 | - | 0 | 0 | 0 | 0 | 0 | - | - | - | - | - | -

Source: PubChem BioAssay (several laboratories)
